Screening results (PubChem)
DAX1 inh-1: DAX1 (NR0B1) inhibitors on StAR promoter, primary screen, cell-based, luminescence, SF-1 (NR5A1), full-length DAX-1; inhibition, % at 6.8 µM; HEK293T StAR-luciferase reporter, SF-1/DAX-1 repression relief; 370,000 compounds, 1.1% hits;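 active = inhibition above the mean over all tested compounds plus 3 SD, cut at about 3.6% in these data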;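 note: higher inhibition means more luminescence from relief of DAX-1 repression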
hgDAF12 agonist: H. glycines DAF-12 receptor agonists, primary screen, cell-based, luminescence, HEK293, GAL4 fusion, UAS-luciferase; 370,000 compounds, 1.8% hits; activation, % at 6.8 µM; HEK293 GAL4-hgDAF12 UAS-luciferase reporter, agonist luminescence; normalized to butyrate control; Nuclear hormone receptor DAF-12 (Heterodera glycines), GAL4 fusion; AID 687014, 2013;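 active = activation above a cutoff set at the mean of all screened compounds plus 3 SD, cut at about 10% in these data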
DAX1 inh-2: DAX1 (NR0B1) inhibitors, primary screen, cell-based, HEK293, Gal4-DAX1, luciferase luminescence; Nuclear receptor subfamily 0 group B member 1 (Homo sapiens), P51843; HEK293 Gal4-DAX1 luciferase reporter; inhibition, % at 6.75 µM; 340,000 compounds, 0.99% hits;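 active = inhibition above the mean over all tested compounds plus 3 SD, cut at about 4.2% in these data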;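 note: inhibition shows as a rise in luminescence from relieved DAX1 repression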
Target sequence (P51843 207-470 limits assumed): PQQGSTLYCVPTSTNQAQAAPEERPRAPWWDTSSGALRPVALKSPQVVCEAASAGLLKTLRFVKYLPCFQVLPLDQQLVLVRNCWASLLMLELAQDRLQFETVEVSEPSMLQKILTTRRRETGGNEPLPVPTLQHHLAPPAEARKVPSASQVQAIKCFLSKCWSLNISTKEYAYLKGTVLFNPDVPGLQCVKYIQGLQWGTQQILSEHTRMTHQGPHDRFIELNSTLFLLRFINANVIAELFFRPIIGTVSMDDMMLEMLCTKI
ssDAF12 agonist: S. stercoralis DAF-12 nuclear receptor activators, primary screen, cell-based, luminescence, HEK293, GRIP1 co-expression, lit1-tk-luc; 370,000 compounds, 1% hits; HEK293 ssDAF-12/GRIP1 lit1-tk-luc reporter; % of 3 µM dafachronic acid response; Nuclear hormone receptor DAF-12 (Strongyloides stercoralis); AID 652126, 2013; activation, % at 6.8 µM;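 active = activation above the mean over all tested compounds plus 3 SD, cut at about 0.9% in these data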
hcDAF-12 act: H. contortus DAF-12 nuclear receptor activators, primary screen, cell-based, luminescence, HEK293, lit1-tk-luc reporter; activation, % at 6.8 µM; HEK293 hcDAF-12 lit1-tk-luc reporter; 0% DMSO, 100% Δ7-dafachronic acid; 370,000 compounds, 1.4% hits;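 active = activation above the mean of all tested compounds plus 3 SD, cut at about 5.5% in these data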
Hits are given with their value. Most compounds without a hit are left out; they make up all but 4.1% or so of the library.

CCCN1CC23C=CC(O2)C(C(=O)O)C3C1=O (centres undefined) was read as DAX1 inh-1 inactive, hgDAF12 agonist inactive, DAX1 inh-2 5.0, ssDAF12 agonist inactive and hcDAF-12 act inactive.
Cc1cccc(S(=O)(=O)N(C)C[C@H]2OCc3cnnn3CCCC(=O)N([C@H](C)CO)C[C@H]2C)c1 was read as DAX1 inh-1 inactive, hgDAF12 agonist inactive, DAX1 inh-2 4.4, ssDAF12 agonist inactive and hcDAF-12 act inactive.
`CC1CCc2nc(NC(=O)CN3CCN(c4ccc(F)cc4)CC3)sc2C1` (centres undefined) gave DAX1 inh-1 inactive, hgDAF12 agonist inactive, DAX1 inh-2 6.6, ssDAF12 agonist inactive and hcDAF-12 act inactive.
Screening CCOC(=O)[C@@]12CCCC=C1N(CCc1ccc(Cl)cc1)C(=O)[C@H]2CC(=O)N1CCCC1 returned DAX1 inh-1 inactive, hgDAF12 agonist inactive, ssDAF12 agonist inactive and hcDAF-12 act inactive.
For CC(=O)NC1CCCCN(Cc2ccc(Cl)cc2)C1=O (centres undefined) the results were DAX1 inh-1 inactive, hgDAF12 agonist inactive, ssDAF12 agonist inactive and hcDAF-12 act inactive.
For C=CCN1C(=O)c2ccc(C(=O)N3CCN(S(=O)(=O)c4ccc(C(C)C)cc4)CC3)cc2C1=O the results were DAX1 inh-1 inactive, hgDAF12 agonist inactive, DAX1 inh-2 4.4, ssDAF12 agonist inactive and hcDAF-12 act inactive.
For COc1cccc(CN2CC(C(=O)N3CCN(C(C)C)CC3)CCC2=O)c1 (centres undefined) the results were DAX1 inh-1 inactive, hgDAF12 agonist inactive, DAX1 inh-2 4.6, ssDAF12 agonist inactive and hcDAF-12 act inactive.
Cc1ccc(S(=O)(=O)N2CCCC2C(=O)N2CCc3ccccc3C2)cc1 (centres undefined) was read as DAX1 inh-1 inactive, hgDAF12 agonist inactive, ssDAF12 agonist inactive and hcDAF-12 act inactive.
For CC1(C)CC(=O)c2sc(NC(=O)c3ccco3)nc2C1 the results were DAX1 inh-1 inactive, hgDAF12 agonist 12, DAX1 inh-2 inactive, ssDAF12 agonist inactive and hcDAF-12 act inactive.
Screening Cc1ccc(C(=O)c2cc3ccccc3o2)cc1 returned DAX1 inh-1 inactive, hgDAF12 agonist 12, DAX1 inh-2 inactive, ssDAF12 agonist inactive and hcDAF-12 act inactive.
Screening COc1cc2c(cc1[N+](=O)[O-])n(C(C)C)c(=O)n2C(C)C returned DAX1 inh-1 inactive, hgDAF12 agonist inactive, DAX1 inh-2 5.5, ssDAF12 agonist inactive and hcDAF-12 act inactive.
CC(NC(=O)c1ccc(C#N)cc1)C1CC2CCC1C2 (centres undefined) was read as DAX1 inh-1 inactive, hgDAF12 agonist inactive, DAX1 inh-2 5.4, ssDAF12 agonist inactive and hcDAF-12 act inactive.
For Cc1ccc2nc(-c3cccc(Cl)c3)c(Cc3ccccc3)n2c1 the results were DAX1 inh-1 4.2, hgDAF12 agonist 12, ssDAF12 agonist inactive and hcDAF-12 act inactive.
`CC(=O)Nc1ccc2c(c1)C(=O)N(C)[C@H]1CC[C@H](CC(=O)NCc3ccc(F)cc3)O[C@@H]1CO2` gave DAX1 inh-1 inactive, hgDAF12 agonist inactive, ssDAF12 agonist inactive and hcDAF-12 act inactive.
For O=C(O)C(=O)Nc1nc(-c2ccc3c(c2)OCCO3)cs1 the results were DAX1 inh-1 inactive, hgDAF12 agonist inactive, DAX1 inh-2 inactive, ssDAF12 agonist inactive and hcDAF-12 act inactive.
COc1ccc2[nH]cc(C(C)c3c[nH]c4ccccc34)c2c1 (centres undefined) was read as DAX1 inh-1 inactive, hgDAF12 agonist inactive, ssDAF12 agonist inactive and hcDAF-12 act inactive.
O=S(=O)(c1cccs1)N1CN(CC2CCCO2)c2nc3ccccc3nc21 (centres undefined) was read as DAX1 inh-1 inactive, hgDAF12 agonist inactive, DAX1 inh-2 inactive, ssDAF12 agonist inactive and hcDAF-12 act inactive.
O=S(=O)(Cc1noc(-c2ccccc2Cl)n1)c1ccccn1 was read as DAX1 inh-1 inactive, hgDAF12 agonist inactive, DAX1 inh-2 4.9, ssDAF12 agonist inactive and hcDAF-12 act inactive.
For CCCCNC(=O)C[C@H]1C[C@@]2(C(=O)OC)C(=C[C@H](COCc3ccccc3)O[C@@H]2C)N(CCc2ccc(OC)c(OC)c2)C1=O the results were DAX1 inh-1 inactive, hgDAF12 agonist inactive, ssDAF12 agonist inactive and hcDAF-12 act inactive.
Screening CCOC(=O)N1CCC(N2CC34C=CC(O3)C(C(=O)O)C4C2=O)CC1 (centres undefined) returned DAX1 inh-1 inactive, hgDAF12 agonist inactive, DAX1 inh-2 4.3, ssDAF12 agonist inactive and hcDAF-12 act inactive.
`Cc1ccccc1Nc1cc(C)c2c(O)cccc2n1` gave DAX1 inh-1 inactive, hgDAF12 agonist inactive, DAX1 inh-2 inactive, ssDAF12 agonist inactive and hcDAF-12 act inactive.
`Cc1ccc2[nH]c(=O)c(NC(N)=S)nc2c1` gave DAX1 inh-1 inactive, hgDAF12 agonist inactive, DAX1 inh-2 inactive, ssDAF12 agonist inactive and hcDAF-12 act inactive.
For COc1ccc2cc3cc(C(=O)Nc4ccc(F)cc4)sc3nc2c1 the results were hgDAF12 agonist inactive, ssDAF12 agonist inactive and hcDAF-12 act inactive.
O=C(NC1CCCC1)c1cc(-c2ccc(Cl)c(Cl)c2)on1 was read as DAX1 inh-1 inactive, hgDAF12 agonist inactive, DAX1 inh-2 inactive, ssDAF12 agonist inactive and hcDAF-12 act inactive.
Screening NC(=O)c1ccc(NC(=O)COC(=O)CC2Sc3ccccc3NC2=O)cc1 (centres undefined) returned DAX1 inh-1 inactive, hgDAF12 agonist inactive, DAX1 inh-2 inactive, ssDAF12 agonist 1.2 and hcDAF-12 act inactive.
CC[C@@H](CCCCCC#N)CCC(=O)N(c1ccccc1)c1ccccc1 was read as DAX1 inh-1 inactive, hgDAF12 agonist inactive, ssDAF12 agonist inactive and hcDAF-12 act inactive.
`COc1cc(N=Nc2ccccc2C(=O)O)ccc1O` gave DAX1 inh-1 inactive, hgDAF12 agonist inactive, DAX1 inh-2 inactive, ssDAF12 agonist inactive and hcDAF-12 act inactive.
Screening CCOC(=O)c1sc2nc3c(cc2c1N)COC(C(C)C)C3 (centres undefined) returned DAX1 inh-1 inactive, hgDAF12 agonist inactive, DAX1 inh-2 4.3, ssDAF12 agonist inactive and hcDAF-12 act inactive.
`COc1cc(/C=N/NC(=O)COc2ccc(C)cc2)ccc1OC(=O)c1cccs1` gave DAX1 inh-1 inactive, hgDAF12 agonist inactive, DAX1 inh-2 inactive, ssDAF12 agonist 0.9 and hcDAF-12 act inactive.
O=C(Nc1ccc(F)cc1)OCCN1C(=O)CCC12CCC(c1ccc(Cl)cc1)CC2 (centres undefined) was read as DAX1 inh-1 inactive, hgDAF12 agonist inactive, ssDAF12 agonist inactive and hcDAF-12 act inactive.
For Cc1cc2nncn2c2ccccc12 the results were DAX1 inh-1 inactive, hgDAF12 agonist inactive, DAX1 inh-2 inactive, ssDAF12 agonist inactive and hcDAF-12 act inactive.
`CC(C)NC(=O)C1C(c2ccccc2)=Nc2ccccc2N1C(=O)c1ccc(C(F)(F)F)cc1` (centres undefined) gave DAX1 inh-1 inactive, hgDAF12 agonist inactive, ssDAF12 agonist 2.3 and hcDAF-12 act inactive.
COc1ccc2cc3c(N)nn(C(=O)c4ccccc4Cl)c3nc2c1 was read as DAX1 inh-1 inactive, hgDAF12 agonist inactive, DAX1 inh-2 inactive, ssDAF12 agonist inactive and hcDAF-12 act inactive.
